Compound activity: PubChem BioAssay, several laboratories
ANO1 block: inhibitors of mouse TMEM16A calcium-activated chloride channel. Q8BHY3. HEK293 TMEM16A/YFP iodide influx fluorescence, ionomycin. normalized B-score (activity score, 25-100; higher = stronger inhibition) at 10 µM. 310,000 tested, 1.2% active;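 active means ratio plate-corrected score three or more library SD toward inhibition, starting fluorescence score within five deviations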;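 further: score derived from kinetic fluorescence span divided by baseline fluorescence per well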
GPR7 antagonist: human neuropeptides B/W receptor 1 antagonism | inhibition, % at 4.4 µM | GPR7-expressing cells, fluorescence antagonist assay | 290,000 tested, 1.1% active | AID 1861; in the data active means inhibition above about 16%, passing the limit was not always enough;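 further: cells stimulated with the agonist NPW; 0% = agonist with vehicle and 100% = vehicle without agonist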
Target sequence (P48145 whole entry, looked up): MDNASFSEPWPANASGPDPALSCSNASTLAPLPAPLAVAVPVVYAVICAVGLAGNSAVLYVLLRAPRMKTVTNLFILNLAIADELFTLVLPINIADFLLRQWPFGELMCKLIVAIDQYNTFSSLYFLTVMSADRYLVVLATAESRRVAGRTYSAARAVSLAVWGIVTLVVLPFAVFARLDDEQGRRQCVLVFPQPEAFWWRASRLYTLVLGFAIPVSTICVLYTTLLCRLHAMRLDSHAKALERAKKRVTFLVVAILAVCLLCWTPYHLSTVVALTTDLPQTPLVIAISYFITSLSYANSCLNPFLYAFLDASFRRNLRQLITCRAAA
CHT allo act: human CHT allosteric activation | Q9GZV3 | CHT-expressing cells, membrane potential dye, choline EC20; stronger effect = higher value; LV-AA mutant CHT in HEK293 cells | B-score at 10 µM | 310,000 tested, 0.49% active | AID 488977;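 active means initial fluorescence not abnormally high and integrated response B-score, plate-corrected, over 3 SD above library mean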
Kir21 block: blocks the mouse Kir2.1 inward-rectifier potassium channel. B-score at 10 µM. 310,000 tested, 0.85% active. HEK293-Kir2.1, FluxOR thallium flux fluorescence; stronger effect = lower value. P35561;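 active means fluorescence ratio B-score at or below minus 3 SD of library scores, with starting-brightness B-score within 2 SD, cut at about -4.2 in these data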;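 further: channel flux triggered by added potassium and thallium sulfate stimulus; B-score of peak minus minimum fluorescence over baseline after thallium stimulus; more negative B-score means stronger Kir2.1 block with less thallium influx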
Target sequence (P35561 whole entry, looked up): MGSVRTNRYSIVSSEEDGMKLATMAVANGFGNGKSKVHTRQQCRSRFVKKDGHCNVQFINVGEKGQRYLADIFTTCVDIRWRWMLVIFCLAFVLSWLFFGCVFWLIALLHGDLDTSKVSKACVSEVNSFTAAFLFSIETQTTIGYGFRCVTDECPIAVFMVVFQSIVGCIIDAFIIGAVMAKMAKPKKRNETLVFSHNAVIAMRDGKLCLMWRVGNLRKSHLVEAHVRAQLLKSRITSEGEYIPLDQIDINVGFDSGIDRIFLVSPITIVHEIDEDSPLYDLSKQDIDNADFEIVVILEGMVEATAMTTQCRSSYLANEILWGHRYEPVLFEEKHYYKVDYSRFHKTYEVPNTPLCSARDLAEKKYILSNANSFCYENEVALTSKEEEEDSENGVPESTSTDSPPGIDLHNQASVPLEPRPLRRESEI
TMEM16A act: activators or potentiators of mouse TMEM16A chloride channel; B-score at 10 µM; HEK293 TMEM16A/YFP-H148Q/I152L, iodide quench fluorescence; stronger effect = lower value; AID 623877; Q8BHY3; 340,000 tested, 0.3% active;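 active means fluorescence-ratio B-score plate-corrected deviation score at least 3 library SD below zero, with starting fluorescence score within 5 deviations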;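 further: channel opened by trigger with iodide after compound preincubation; score built on the fluorescence ratio of max minus min over baseline; more negative score means more quench and so TMEM16A activation or potentiation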
CHT block: inhibitors of human choline transporter CHT | Q9GZV3 | CHT-expressing cells, membrane potential dye, choline response; stronger effect = lower value | B-score at 10 µM | 310,000 tested, 0.86% active | AID 488975;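 active means B-score over 3 SD under the library average, and starting fluorescence ratio not unusually high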;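 further: choline stimulus applied at its EC90 after an EC20 pre-addition; B-score computed on integrated fluorescence ratio after choline addition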
CHT block conf: human CHT inhibition, confirmatory screen | shares compounds with CHT block | CHT-expressing cells, choline membrane potential dye; LV-to-AA substituted CHT, HEK293 cells | CHT activity remaining % of control (stronger effect = lower value), % at 10 µM | 2,400 tested, 70% active;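 active means choline transporter activity left, mean of duplicates at 10 µM, below buffer-only control mean minus 3 SD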;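 further: depolarization triggered by choline at its EC90 following an EC20 pre-addition; 0% = hemicholinium-3 full block and 100% = buffer-only control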
HEK293 CHT ctr: counter-screen for CHT inhibitors: effect in parental HEK293 cells | membrane potential dye, choline response; active = decrease or increase beyond buffer ±3SD | membrane potential ratio readout (active if shifted either direction beyond buffer ±3SD; no single direction) at 10 µM | 2,400 tested, 4% active | shares compounds with CHT block;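 further: parental cells lack the transporter so any hit is non-specific; ratio is peak minus trough fluorescence over baseline after EC90 choline challenge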
CHT act confirm: confirmation of human choline transporter (CHT) activators | 2,500 tested, 91% active | shares compounds with CHT allo act | CHT-expressing cells, membrane potential dye fluorescence (FDSS); % of choline EC20–EC90 response window; HEK293 expressing CHT LV-AA mutant; choline added at its EC20 | activation, % at 10 µM;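 active means primary screen active, with duplicate mean activation above negative control mean plus 3 SD, cut at about 11% in these data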
HEK293 MP dye: counter-screen for CHT activators: effect in parental HEK293 cells. shares compounds with CHT allo act. ratio readout change at 10 µM, hits read low. AID 623908. membrane potential dye fluorescence (FDSS); measured after EC20 choline addition. 2,500 tested, 62% active;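 active means duplicate-averaged ratio beyond 3 SD from buffer wells, up or down, though filed actives are nearly all decreases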
TMEM16A reconf: TMEM16A (mouse) chloride channel inhibition, re-confirmation. shares compounds with ANO1 block. HEK293 TMEM16A/YFP-H148Q, iodide quench fluorescence; ionomycin added to raise cell calcium. inhibition, % at 10 µM. 2,300 tested, 39% active;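 active means mean duplicate percent inhibition, scaled so buffer wells are 0 and the reference blocker 100, over three buffer SD above buffer mean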
TMEM16A Ca cntr: calcium mobilization counter-screen hit for TMEM16A inhibitor series | shares compounds with ANO1 block | TMEM16A/YFP HEK293, Fluo4 calcium mobilization | calcium response (% of ionomycin), % at 10 µM | 2,300 tested, 2% active;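 active means duplicate-averaged calcium signal over 20% of the ionomycin maximum, relative to buffer baseline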;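 further: each well's signal is peak minus trough fluorescence divided by its pre-addition baseline; 0% = buffer wells and 100% = ionomycin wells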
YFP-HEK293 quench: counter-screen for TMEM16A inhibitors: effect in parental YFP-HEK293 cells; shares compounds with ANO1 block; iodide YFP quench, ionomycin; YFP ratio F(max-min)/F0 at 10 µM; 2,300 tested, under 10 active;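 active means yellow fluorescent protein signal ratio exceeding the buffer control mean by over 5 SD of those controls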;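 further: ratio is mean of duplicate wells from kinetic YFP trace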
ClC-1 rat inh: selectivity of TMEM16A inhibitors: inhibition of rat ClC-1 chloride channel. shares compounds with ANO1 block. CHO ClC-1-YFP, iodide influx fluorescence quench; iodide control reads 0, buffer control 100. ratio percent, % at 10 µM. 2,300 tested, under 10 active. AID 652236;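 active means duplicate-mean ratio percent above the mean of iodide-only control wells, which defines zero, plus 5 of their SD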;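 further: higher percent means stronger block of ClC-1 iodide influx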
An asterisk follows results filed as active; i = inactive; x = no result shown. This is a sample that favours compounds with a hit; in the whole collection about 3.7% have one here.

SMILES	ANO1 block	GPR7 antagonist	CHT allo act	Kir21 block	TMEM16A act	CHT block	CHT block conf	HEK293 CHT ctr	TMEM16A reconf	TMEM16A Ca cntr	YFP-HEK293 quench	ClC-1 rat inh	others
CC(C)(C)NS(=O)(=O)c1cc(C(=O)Nc2sccc2C#N)ccc1Cl	i	-10	i	-1.2	i	-5.3*	i	i	i	i	-1	-14
O=C(Nc1ccccc1)Nc1scc2c1c(=O)oc1ccccc12	i	-13	i	0.09	x	i	x	x	i	i	-1.2	-12
Cc1n[nH]c(C)c1S(=O)(=O)N1CCCC(C(=O)N2CCc3ccccc32)C1 (stereo unspecified)	i	-13	i	1.2	i	i	x	x	x	x	x	x
CCOC(=O)N1CCC(N2Cc3cccc(C(=O)NCC4CCN(CC(C)C)C4)c3C2=O)CC1 (stereo unspecified)	100*	-2	6.3*	x	i	i	x	x	i	i	-1.3	-6	CHT act confirm=53*;HEK293 MP dye=-34*
O=c1c(N=Nc2ccc(O)cc2)c(-c2ccccc2)[nH]n1-c1ccc([N+](=O)[O-])cc1	i	0	i	-1	i	i	x	x	x	x	x	x
O=C(Nc1nc(-c2ccccc2)cs1)c1ccc(=O)[nH]c1	25*	0	i	-1.2	i	-6*	70%*	i	26%*	i	-0.84	-8
COC(=O)c1cc(S(=O)(=O)N2CCCC2=O)c(Cl)cc1Cl	i	5	i	-1.8	i	i	x	x	x	x	x	x
CC(C)(CNCc1ccccc1)NS(=O)(=O)c1ccc(Cl)cc1	x	x	x	x	i	x	x	x	x	x	x	x
Cc1cc(Cl)c(S(=O)(=O)N2CCCC2)cc1OCC(=O)NC1CCCCC1	100*	-2	i	-1.2	i	-5.2*	57%*	i	22%*	i	-0.95	-21
COc1ccc(NC(=O)Cn2cnc3c(oc4nc5c(cc43)COC(C)(C)C5)c2=O)cc1	i	-3	i	2.8	i	i	x	x	x	x	x	x
O=C(N/N=C/c1sc(N2CCOCC2)nc1-c1ccccc1)c1cccc(S(=O)(=O)N2CCOCC2)c1	i	2	i	-1.1	i	i	x	x	i	i	-0.89	1
O=C(CC1C=Cc2ccccc2N1C(=O)c1ccccc1)c1ccccc1 (stereo unspecified)	100*	-1	10*	0.51	i	i	x	x	20%*	i	-1.1	-2	CHT act confirm=26*;HEK293 MP dye=i
CCCCCCCCCC[N+](C)(C)CC/C=C1/c2ccccc2Sc2ccc(Cl)cc21	i	21	8.2*	-0.81	i	i	x	x	x	x	x	x	CHT act confirm=-1;HEK293 MP dye=-47*
N=c1n(Cc2ccc(Cl)cc2)c2ccccc2n1CC(O)COc1ccccc1 (stereo unspecified)	25*	47*	i	-9.6*	i	-9.2*	46%*	i	28%*	i	-1	-8
O=C(NNC(=S)Nc1ccccc1)c1cc(Br)ccc1Cl	25*	-14	i	-0.71	i	-5.8*	54%*	i	18%*	i	-1	-8
CC1CCCCC1NC(=O)CSc1nnc(COc2ccc(Cl)cc2)o1 (stereo unspecified)	i	14	i	0	i	i	x	x	x	x	x	x
CCC(CC)C(=O)N1CC(=O)Nc2ccc(F)cc2C1c1ccc(F)cc1 (stereo unspecified)	i	8	i	-0.08	i	i	x	x	x	x	x	x
Cc1cc(=O)oc2c(C)c(OCC(=O)NCCCn3ccnc3)ccc12	i	0	i	-1.4	i	i	x	x	x	x	x	x	CHT act confirm=58*;HEK293 MP dye=-52*
N#CCCn1nc(-c2ccccc2)c2ccccc2c1=O	i	-14	i	-0.05	i	i	x	x	x	x	x	x
COc1ccc(NC(=S)NCc2ccc(S(N)(=O)=O)cc2)cc1OC	i	-7	i	-1.9	i	i	x	x	x	x	x	x
COc1ccc(C2CC3(CC(C)(C)NC(=S)N3)Oc3cc(O)cc(C)c32)cc1 (stereo unspecified)	i	-7	i	-0.38	i	i	x	x	x	x	x	x
N#CC1=C(N)Oc2cc(O)c(C=Nc3ccccc3)cc2C1c1ccccc1 (stereo unspecified)	i	-4	i	1.1	i	i	x	x	i	i	-0.96	46
CN(Cc1cccs1)c1ncnc2sccc12	25*	14	i	-1.6	i	-7.4*	50%*	i	i	i	-1.1	-18
Cc1ccc(C(=O)Nc2ncc([N+](=O)[O-])s2)cc1	25*	14	i	0.97	i	-5.9*	56%*	i	50%*	i	-0.98	-27
Cc1cc2c(sc3c(C)ccc(C)c32)c(C)n1	i	2	i	-0.49	i	i	x	x	x	x	x	x
Cc1cccc(CC(Cc2nc3ccccc3[nH]2)c2nc3ccccc3[nH]2)c1 (stereo unspecified)	100*	13	i	-0.19	i	-9*	59%*	i	39%*	i	-0.89	-20
CC(=O)Nc1ccccc1C(=O)N1CCN(Cc2ccc3c(c2)OCO3)CC1	i	-19	i	0.31	i	i	x	x	x	x	x	x
Cc1ccc(S(=O)(=O)Nc2nc3ccccc3nc2NCc2ccco2)cc1C	100*	7	i	-0.89	i	-5*	i	i	i	i	-0.97	-15
